# From paper PMC7862700, “An all-to-all approach to the identification of sequence-specific readers for epigenetic DNA modifications on cytosine”
# Columns and labels:
# Test in all cases: DAPPL (digital affinity profiling via proximity ligation, sequencing); 10 mM Tris-HCl pH 7.5, 50 mM NaCl, 1 mM DTT, 4% glycerol, room temperature, 30 min; GST-TFs on glutathione beads, 16-mer random dsDNA library, 0.1% formaldehyde crosslink after washing; high values mean tight binding
# FEV = molecular target: T1, FEV (Homo sapiens, UniProt Q99581 1-238); settings: protein: recombinant; tags: N-terminal GST; dsDNA, one strand shown
# T1 sequence: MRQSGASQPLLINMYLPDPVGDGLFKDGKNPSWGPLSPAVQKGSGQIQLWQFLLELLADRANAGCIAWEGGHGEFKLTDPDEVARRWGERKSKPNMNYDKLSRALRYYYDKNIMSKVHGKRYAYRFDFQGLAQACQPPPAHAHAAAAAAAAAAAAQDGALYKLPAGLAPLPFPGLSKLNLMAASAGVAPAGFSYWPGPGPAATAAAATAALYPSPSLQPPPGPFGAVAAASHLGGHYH
# In short: (§1)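 Beads coated with glutathione captured GST-fused human transcription factors that had been expressed in yeast, and the factors were then given DNA barcodes and pooled with a tag-only sample. The pools were incubated with 200 nmole of a random double-stranded 16-mer DNA library in Tris/NaCl/DTT/glycerol buffer for 30 min at room temperature, washed, crosslinked with 0.1% formaldehyde and proximity-ligated with BsaI/T4 ligase at 37 °C for 1 h. PCR amplification and Illumina NextSeq500 sequencing came last. Binding signal is each hexamer's read frequency for a factor divided by its frequency for the tag-only sample.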
# ETV5 = ETV5 (Homo sapiens, UniProt P41161 1-510); settings: protein: recombinant; tags: N-terminal GST; dsDNA, one strand shown
# In short: as §1
# HSF1 = HSF1 (Homo sapiens, UniProt Q00613 1-529); settings: protein: recombinant; tags: N-terminal GST; chain copies: 3; dsDNA, one strand shown
# In short: as §1
# SPIC = molecular target: T2, SPIC (Homo sapiens, UniProt Q8N5J4 1-248); settings: protein: recombinant; tags: N-terminal GST; dsDNA, one strand shown
# T2 sequence: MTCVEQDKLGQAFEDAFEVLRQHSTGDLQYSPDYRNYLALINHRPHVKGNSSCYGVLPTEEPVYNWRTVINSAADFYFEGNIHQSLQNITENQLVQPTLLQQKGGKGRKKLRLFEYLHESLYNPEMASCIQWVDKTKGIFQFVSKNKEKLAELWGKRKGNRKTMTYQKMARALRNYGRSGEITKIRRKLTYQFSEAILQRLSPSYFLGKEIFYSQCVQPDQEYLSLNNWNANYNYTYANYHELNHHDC
# In short: as §1
# ELF4 = ELF4 (Homo sapiens, UniProt Q99607 1-663); settings: protein: recombinant; tags: N-terminal GST; dsDNA, one strand shown
# In short: as §1
# ELK4 = molecular target: T3, ELK4 (Homo sapiens, UniProt P28324-2 1-405); settings: protein: recombinant; tags: N-terminal GST; dsDNA, one strand shown
# T3 sequence: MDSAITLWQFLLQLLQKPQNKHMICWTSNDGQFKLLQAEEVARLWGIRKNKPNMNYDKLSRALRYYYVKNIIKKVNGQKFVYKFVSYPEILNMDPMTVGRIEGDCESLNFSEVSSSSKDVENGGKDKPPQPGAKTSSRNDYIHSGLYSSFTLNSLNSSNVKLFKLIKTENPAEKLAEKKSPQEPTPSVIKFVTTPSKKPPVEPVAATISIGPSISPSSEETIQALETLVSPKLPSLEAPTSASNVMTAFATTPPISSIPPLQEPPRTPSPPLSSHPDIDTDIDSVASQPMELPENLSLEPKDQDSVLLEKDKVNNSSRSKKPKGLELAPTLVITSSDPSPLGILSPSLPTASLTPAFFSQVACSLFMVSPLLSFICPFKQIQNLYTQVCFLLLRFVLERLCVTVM
# In short: as §1
# ETV2 = molecular target: T4, ETV2 (Homo sapiens, UniProt O00321 1-342); settings: protein: recombinant; tags: N-terminal GST; dsDNA, one strand shown
# T4 sequence: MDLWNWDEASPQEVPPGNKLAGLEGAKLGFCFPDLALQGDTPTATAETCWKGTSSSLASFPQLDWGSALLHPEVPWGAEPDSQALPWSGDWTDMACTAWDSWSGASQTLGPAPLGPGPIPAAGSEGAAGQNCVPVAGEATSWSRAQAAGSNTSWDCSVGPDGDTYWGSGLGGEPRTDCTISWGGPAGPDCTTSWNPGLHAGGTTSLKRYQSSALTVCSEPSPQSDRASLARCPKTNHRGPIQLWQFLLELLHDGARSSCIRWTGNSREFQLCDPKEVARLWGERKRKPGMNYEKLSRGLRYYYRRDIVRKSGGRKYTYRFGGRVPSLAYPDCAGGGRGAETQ
# In short: as §1
# ELF3 = molecular target: T5, ELF3 (Homo sapiens, UniProt P78545 1-371); settings: protein: recombinant; tags: N-terminal GST; dsDNA, one strand shown
# T5 sequence: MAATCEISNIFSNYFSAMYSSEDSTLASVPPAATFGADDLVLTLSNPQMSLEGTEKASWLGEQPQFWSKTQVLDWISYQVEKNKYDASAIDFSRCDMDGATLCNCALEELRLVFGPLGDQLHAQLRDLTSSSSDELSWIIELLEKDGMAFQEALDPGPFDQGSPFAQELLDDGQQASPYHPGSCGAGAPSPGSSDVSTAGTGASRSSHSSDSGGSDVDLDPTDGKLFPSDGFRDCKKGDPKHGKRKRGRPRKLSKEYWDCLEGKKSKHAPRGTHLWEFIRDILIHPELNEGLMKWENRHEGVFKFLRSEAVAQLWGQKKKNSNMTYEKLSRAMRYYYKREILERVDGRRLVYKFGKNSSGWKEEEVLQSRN
# In short: as §1
# CRX = CRX (Homo sapiens, UniProt O43186 1-299); settings: protein: recombinant; tags: N-terminal GST; dsDNA, one strand shown
# In short: as §1
# ETV1 = ETV1 (Homo sapiens, UniProt P50549 1-477); settings: protein: recombinant; tags: N-terminal GST; dsDNA, one strand shown
# In short: as §1
# ERF = molecular target: T6, ERF (Homo sapiens, UniProt P50548 1-548); settings: protein: recombinant; tags: N-terminal GST; dsDNA, one strand shown
# T6 sequence: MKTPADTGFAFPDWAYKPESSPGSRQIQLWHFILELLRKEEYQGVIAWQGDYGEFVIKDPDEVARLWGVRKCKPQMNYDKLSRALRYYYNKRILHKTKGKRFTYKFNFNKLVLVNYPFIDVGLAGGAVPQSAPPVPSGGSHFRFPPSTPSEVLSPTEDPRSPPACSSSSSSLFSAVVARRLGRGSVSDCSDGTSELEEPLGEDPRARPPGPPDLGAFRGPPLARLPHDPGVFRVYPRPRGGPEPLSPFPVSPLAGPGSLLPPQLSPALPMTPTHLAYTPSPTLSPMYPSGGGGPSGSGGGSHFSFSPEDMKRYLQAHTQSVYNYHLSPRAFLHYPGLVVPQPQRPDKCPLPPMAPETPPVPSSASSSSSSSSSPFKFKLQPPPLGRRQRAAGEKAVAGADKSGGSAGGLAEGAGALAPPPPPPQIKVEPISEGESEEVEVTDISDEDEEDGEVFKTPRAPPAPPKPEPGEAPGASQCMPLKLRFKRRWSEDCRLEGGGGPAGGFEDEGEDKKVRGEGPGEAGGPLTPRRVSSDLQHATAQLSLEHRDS
# In short: as §1
# ETV3L = molecular target: T7, ETV3L (Homo sapiens, UniProt Q6ZN32 1-361); settings: protein: recombinant; tags: N-terminal GST; dsDNA, one strand shown
# T7 sequence: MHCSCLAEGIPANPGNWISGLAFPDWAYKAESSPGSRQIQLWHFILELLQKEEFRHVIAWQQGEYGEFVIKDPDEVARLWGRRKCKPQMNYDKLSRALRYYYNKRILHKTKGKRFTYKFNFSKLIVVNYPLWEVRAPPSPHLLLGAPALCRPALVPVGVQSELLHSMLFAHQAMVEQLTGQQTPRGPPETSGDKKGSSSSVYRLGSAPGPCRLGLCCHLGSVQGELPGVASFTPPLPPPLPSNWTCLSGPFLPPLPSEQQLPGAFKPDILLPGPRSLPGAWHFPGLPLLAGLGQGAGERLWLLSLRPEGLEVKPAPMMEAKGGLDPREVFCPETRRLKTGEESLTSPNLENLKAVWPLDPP
# In short: as §1
# ETS2 = molecular target: T8, ETS2 (Homo sapiens, UniProt P15036 1-469); settings: protein: recombinant; tags: N-terminal GST; dsDNA, one strand shown
# T8 sequence: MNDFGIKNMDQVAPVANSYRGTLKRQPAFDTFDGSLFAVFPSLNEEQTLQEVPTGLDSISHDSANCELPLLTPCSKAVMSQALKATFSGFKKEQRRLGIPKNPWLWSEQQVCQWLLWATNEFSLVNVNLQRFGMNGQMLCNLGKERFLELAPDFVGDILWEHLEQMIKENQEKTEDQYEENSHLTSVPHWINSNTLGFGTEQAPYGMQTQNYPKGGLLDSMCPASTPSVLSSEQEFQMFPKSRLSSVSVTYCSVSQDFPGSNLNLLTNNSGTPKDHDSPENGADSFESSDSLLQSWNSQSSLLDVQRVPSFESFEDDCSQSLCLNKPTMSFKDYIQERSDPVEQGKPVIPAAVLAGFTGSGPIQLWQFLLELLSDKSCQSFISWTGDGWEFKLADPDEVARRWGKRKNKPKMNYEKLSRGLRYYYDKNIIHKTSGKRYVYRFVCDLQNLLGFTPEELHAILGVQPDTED
# In short: as §1
# SPDEF = molecular target: T9, SPDEF (Homo sapiens, UniProt O95238 1-335); settings: protein: recombinant; tags: N-terminal GST; dsDNA, one strand shown
# T9 sequence: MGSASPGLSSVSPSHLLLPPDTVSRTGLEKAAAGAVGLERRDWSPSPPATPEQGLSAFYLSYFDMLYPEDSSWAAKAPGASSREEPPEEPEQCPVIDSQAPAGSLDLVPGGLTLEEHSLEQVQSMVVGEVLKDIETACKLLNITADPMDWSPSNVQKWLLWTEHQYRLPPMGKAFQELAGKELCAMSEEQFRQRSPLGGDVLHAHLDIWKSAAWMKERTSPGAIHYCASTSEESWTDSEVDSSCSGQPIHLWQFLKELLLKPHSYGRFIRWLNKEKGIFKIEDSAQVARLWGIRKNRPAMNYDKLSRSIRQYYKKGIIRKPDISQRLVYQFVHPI
# In short: as §1
# ETV7 = molecular target: T10, ETV7 (Homo sapiens, UniProt Q9Y603 1-341); settings: protein: recombinant; tags: N-terminal GST; dsDNA, one strand shown
# T10 sequence: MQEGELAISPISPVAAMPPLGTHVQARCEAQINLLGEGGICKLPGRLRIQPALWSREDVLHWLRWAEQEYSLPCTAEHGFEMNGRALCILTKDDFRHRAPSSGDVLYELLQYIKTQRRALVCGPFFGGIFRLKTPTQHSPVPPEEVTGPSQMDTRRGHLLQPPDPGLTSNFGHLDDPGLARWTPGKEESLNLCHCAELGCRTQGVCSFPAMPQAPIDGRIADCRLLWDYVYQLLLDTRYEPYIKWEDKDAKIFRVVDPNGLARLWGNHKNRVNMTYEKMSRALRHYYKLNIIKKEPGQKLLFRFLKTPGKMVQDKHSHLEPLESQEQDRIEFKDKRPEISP
# In short: as §1
# ELF5 = molecular target: T11, ELF5 (Homo sapiens, UniProt Q9UKW6-2 1-255); settings: protein: recombinant; tags: N-terminal GST; dsDNA, one strand shown
# T11 sequence: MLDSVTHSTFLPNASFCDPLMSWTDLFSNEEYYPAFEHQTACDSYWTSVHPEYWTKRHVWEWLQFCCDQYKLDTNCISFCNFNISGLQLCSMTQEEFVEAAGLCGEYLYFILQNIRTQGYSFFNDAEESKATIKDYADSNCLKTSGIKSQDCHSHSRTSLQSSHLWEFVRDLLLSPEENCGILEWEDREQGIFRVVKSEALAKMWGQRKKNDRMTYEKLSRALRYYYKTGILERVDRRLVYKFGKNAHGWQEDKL
# In short: as §1
# ETV3 = molecular target: T12, ETV3 (Homo sapiens, UniProt P41162-2 1-143); settings: protein: recombinant; tags: N-terminal GST; dsDNA, one strand shown
# T12 sequence: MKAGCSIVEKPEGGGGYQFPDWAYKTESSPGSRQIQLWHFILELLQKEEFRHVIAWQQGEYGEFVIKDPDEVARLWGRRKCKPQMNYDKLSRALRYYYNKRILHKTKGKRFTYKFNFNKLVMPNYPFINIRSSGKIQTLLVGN
# In short: as §1
# ETV6 = ETV6 (Homo sapiens, UniProt P41212 1-452); settings: protein: recombinant; tags: N-terminal GST; dsDNA, one strand shown
# In short: as §1
# Sequence of ETV1 (P50549 whole entry): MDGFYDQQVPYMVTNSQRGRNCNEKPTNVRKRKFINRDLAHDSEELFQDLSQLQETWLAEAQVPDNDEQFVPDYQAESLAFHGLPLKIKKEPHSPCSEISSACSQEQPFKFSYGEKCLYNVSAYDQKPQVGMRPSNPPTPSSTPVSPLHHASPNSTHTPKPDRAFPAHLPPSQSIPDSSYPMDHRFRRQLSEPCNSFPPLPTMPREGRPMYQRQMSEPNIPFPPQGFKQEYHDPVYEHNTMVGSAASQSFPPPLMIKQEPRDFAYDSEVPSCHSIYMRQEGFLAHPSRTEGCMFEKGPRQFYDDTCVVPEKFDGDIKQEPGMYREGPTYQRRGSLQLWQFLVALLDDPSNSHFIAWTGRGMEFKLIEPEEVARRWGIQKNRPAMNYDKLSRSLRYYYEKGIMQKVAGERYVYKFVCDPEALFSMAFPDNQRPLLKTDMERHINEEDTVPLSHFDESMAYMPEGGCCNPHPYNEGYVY
# Sequence of ETV5 (P41161 whole entry): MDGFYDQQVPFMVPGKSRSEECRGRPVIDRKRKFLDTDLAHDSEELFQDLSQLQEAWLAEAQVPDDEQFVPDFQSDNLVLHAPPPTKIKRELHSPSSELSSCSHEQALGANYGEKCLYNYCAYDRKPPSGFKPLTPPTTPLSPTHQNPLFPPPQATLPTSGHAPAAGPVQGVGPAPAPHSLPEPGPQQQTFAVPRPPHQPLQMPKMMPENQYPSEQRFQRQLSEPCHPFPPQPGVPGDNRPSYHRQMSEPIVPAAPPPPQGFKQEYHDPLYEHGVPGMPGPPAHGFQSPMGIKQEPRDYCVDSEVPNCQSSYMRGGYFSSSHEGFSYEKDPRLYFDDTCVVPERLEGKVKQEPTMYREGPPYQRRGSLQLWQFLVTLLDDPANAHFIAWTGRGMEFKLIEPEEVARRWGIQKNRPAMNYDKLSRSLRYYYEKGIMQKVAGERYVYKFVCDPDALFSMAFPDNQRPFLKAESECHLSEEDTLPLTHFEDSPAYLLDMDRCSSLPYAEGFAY
# Sequence of HSF1 (Q00613 whole entry): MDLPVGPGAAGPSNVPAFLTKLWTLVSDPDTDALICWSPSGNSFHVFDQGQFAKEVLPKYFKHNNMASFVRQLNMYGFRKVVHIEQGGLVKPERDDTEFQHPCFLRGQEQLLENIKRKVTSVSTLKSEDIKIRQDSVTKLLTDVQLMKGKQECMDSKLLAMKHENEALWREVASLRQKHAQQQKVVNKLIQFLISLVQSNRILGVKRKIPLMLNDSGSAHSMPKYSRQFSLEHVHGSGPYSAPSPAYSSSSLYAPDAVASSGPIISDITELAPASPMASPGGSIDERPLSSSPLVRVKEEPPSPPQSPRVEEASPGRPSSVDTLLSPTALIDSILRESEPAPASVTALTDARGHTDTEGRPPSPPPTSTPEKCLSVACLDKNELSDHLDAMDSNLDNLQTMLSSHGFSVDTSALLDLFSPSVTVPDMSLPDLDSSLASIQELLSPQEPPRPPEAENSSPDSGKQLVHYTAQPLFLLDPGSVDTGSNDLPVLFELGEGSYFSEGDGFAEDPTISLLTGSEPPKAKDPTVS
# Sequence of CRX (O43186 whole entry): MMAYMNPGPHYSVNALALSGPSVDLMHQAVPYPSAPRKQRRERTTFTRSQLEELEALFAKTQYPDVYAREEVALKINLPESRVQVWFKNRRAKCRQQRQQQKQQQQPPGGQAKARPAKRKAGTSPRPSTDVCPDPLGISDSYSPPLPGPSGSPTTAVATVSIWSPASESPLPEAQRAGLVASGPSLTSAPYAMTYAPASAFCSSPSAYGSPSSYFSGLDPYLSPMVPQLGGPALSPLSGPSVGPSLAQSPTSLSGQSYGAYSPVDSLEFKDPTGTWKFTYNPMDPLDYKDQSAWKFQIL
# Sequence of ELF4 (Q99607 whole entry): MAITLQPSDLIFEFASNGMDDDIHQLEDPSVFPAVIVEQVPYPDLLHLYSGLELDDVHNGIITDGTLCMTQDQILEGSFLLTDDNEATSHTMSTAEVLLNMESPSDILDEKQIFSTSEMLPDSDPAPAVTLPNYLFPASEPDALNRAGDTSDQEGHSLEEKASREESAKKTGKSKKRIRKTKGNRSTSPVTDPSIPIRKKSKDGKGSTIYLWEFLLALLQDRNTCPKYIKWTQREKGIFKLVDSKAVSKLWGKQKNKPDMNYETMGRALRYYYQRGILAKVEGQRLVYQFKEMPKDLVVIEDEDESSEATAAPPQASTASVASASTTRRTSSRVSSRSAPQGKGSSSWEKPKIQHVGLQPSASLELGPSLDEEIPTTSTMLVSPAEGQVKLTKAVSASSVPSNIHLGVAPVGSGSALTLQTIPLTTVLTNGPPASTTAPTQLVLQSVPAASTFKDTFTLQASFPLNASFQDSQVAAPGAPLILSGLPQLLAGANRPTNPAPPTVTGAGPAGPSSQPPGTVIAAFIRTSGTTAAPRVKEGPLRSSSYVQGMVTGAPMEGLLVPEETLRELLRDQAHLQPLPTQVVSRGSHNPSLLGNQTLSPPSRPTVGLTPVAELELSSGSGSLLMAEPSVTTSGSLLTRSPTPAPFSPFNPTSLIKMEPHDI
# Sequence of ETV6 (P41212 whole entry): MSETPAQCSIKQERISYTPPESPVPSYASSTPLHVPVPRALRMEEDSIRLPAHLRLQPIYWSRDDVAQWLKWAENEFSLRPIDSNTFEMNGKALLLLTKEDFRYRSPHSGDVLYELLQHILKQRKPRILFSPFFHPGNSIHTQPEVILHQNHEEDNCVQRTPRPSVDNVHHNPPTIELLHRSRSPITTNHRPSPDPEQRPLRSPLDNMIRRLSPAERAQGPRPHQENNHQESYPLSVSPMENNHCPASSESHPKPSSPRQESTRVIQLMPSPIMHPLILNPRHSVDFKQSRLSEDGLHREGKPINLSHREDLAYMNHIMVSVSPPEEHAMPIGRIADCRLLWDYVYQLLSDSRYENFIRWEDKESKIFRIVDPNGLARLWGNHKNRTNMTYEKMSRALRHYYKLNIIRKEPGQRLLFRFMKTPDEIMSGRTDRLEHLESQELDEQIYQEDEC
sequence,measurement,setting,value
TTTAGC,binding signal,FEV,"1.11 fold enrichment (6-mer frequency, TF over GST control)"
same,binding signal,ETV5,"1.03 fold enrichment (6-mer frequency, TF over GST control)"
same,binding signal,HSF1,"1.25 fold enrichment (6-mer frequency, TF over GST control)"
same,binding signal,SPIC,"1.07 fold enrichment (6-mer frequency, TF over GST control)"
same,binding signal,ELF4,"1.2 fold enrichment (6-mer frequency, TF over GST control)"
same,binding signal,ELK4,"1.13 fold enrichment (6-mer frequency, TF over GST control)"
same,binding signal,ETV2,"1.13 fold enrichment (6-mer frequency, TF over GST control)"
same,binding signal,ELF3,"1.08 fold enrichment (6-mer frequency, TF over GST control)"
same,binding signal,CRX,"1.64 fold enrichment (6-mer frequency, TF over GST control)"
same,binding signal,ETV1,"1.18 fold enrichment (6-mer frequency, TF over GST control)"
same,binding signal,ERF,"1.19 fold enrichment (6-mer frequency, TF over GST control)"
same,binding signal,ETV3L,"1.21 fold enrichment (6-mer frequency, TF over GST control)"
same,binding signal,ETS2,"1.01 fold enrichment (6-mer frequency, TF over GST control)"
same,binding signal,SPDEF,"1.08 fold enrichment (6-mer frequency, TF over GST control)"
same,binding signal,ETV7,"1.03 fold enrichment (6-mer frequency, TF over GST control)"
same,binding signal,ELF5,"1 fold enrichment (6-mer frequency, TF over GST control)"
same,binding signal,ETV3,"1.13 fold enrichment (6-mer frequency, TF over GST control)"
same,binding signal,ETV6,"1.12 fold enrichment (6-mer frequency, TF over GST control)"
